Test results published in PubChem BioAssay AID624291 (National Center for Advancing Translational Sciences (NCATS), 2012).
The whole screen tested about 350,000 compounds, of which about 220 (0.063%) were called active. Another 4% or so got no clear call; they are omitted. Only a selection was taken, and actives are over-represented in it overall. Values without a mark were called inactive. Calls come from the whole dose curve; as a rule, active = well fitted activation curve with a large enough effect; inconclusive = small, poorly fitted or top-dose-only effect; inactive = no such curve, though single readings can be large or run the other way.

experiment: qHTS for Activators of Integrin-Mediated Alleviation for Muscular Dystrophy; settings: alpha7betagal myoblasts, beta-gal FDG fluorescence, 48 h; series mostly up to 38.3 µM; activation: at the top concentration; note: nearly all actives have a fitted effect of over 60% in size;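 for activation: 100% = response of the positive control SU9516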
How it was run: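 Alpha7betagal+/- myoblasts (passage 13) were plated 16-24 hr, then exposed to compounds (1:260 dilution of DMSO stock) for 48 hours at 37C. After MPER lysis, β-galactosidase reporter activity was read as FDG fluorescence (ex 480/em 540) after 30 minutes.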
Potency is the fitted concentration of half-maximal effect.

Row | Structure (SMILES) | activation [%] | Potency
1 | Nc1cc(=O)c2[nH]cnc2[nH]1 | 9.52 | 
2 | COc1ccc(-c2c(C#N)cnc(C)c2C)c(O)c1OC | 4.61 | 
3 | CNC(=O)C[C@H]1C(=O)N(c2ccc(OC)cc2)C[C@@H]1Cc1ccccc1 | 25.2 | 
4 | Cc1ccc(-c2nc(C)sc2CC(=O)OCC(=O)Nc2c(F)cccc2F)cc1 |  | 12.6 µM (active)
5 | CCc1nnc(NC(=O)[C@@H](NC(=O)c2cccc(C)c2)C(C)C)s1 | -7.54 | 
6 | CC(=NNC(N)=O)C1CC2CCC1CC2 (configuration not stated) | 20.4 | 
7 | CCOC(=O)C1CCN(C(=O)c2ccc3c(=O)n4nc(Nc5ccccc5CC)sc4nc3c2)CC1 | -27.7 | 
8 | CCOC(=O)c1cnn2c(SC)ncnc12 | -0.493 | 
9 | CC1(C2CC2)NC(=O)N(CC(=O)N2CCN(c3ccccc3F)CC2)C1=O (configuration not stated) | 15.2 | 
10 | COc1ccc(-c2ccc3[nH]c4c(c3c2)CCN2C[C@H]3[C@H](C)ON(C)[C@H]3C[C@@H]42)cc1 | -35.2 | 
11 | Cc1cccc(C(=O)C(O)(c2ccccc2)C2CCCCC2=O)c1 (configuration not stated) | 21 | 
12 | Cc1ccc(CCNC(=O)CN2C(=O)CSc3ccc(S(=O)(=O)N4CCOCC4)cc32)cc1 | -2.83 | 
13 | C/C(=N\NC(=S)NC(C)C)c1ccc(C(C)(C)C)cc1 | 0.502 | 
14 | COCOCCn1cc(CN2CCS(=O)(=O)N(Cc3ccc(-c4ccccc4)cc3)C(CC(C)C)C2=O)nn1 (configuration not stated) | -33.9 | 
15 | CC1(C)CN(CCc2ccccc2)C(=O)[C@H]1CC(=O)Nc1ccc(Br)cc1 | -10.9 | 
16 | CCC(Oc1ccccc1)C(=O)OCC(=O)Nc1c(C)nn(-c2ccccc2)c1C (configuration not stated) | -14.5 | 
17 | Cc1ccc(S(=O)(=O)N2C[C@H]3n4c(=O)ccc(=O)n4C[C@H](OC(=O)NC4CCCC4)[C@@]3(O)C2)cc1 | 2.66 | 
18 | O=C(O)C1=C(C(=O)O)C2CCC1C2 | 12.3 | 
19 | O=C(NCCS(=O)(=O)N1CCN(c2ccccc2)CC1)c1cc(=O)c2ccccc2o1 | 6.87 | 
20 | O=C(Nc1ccc2c(c1)[C@@H]1C[C@@H](CC(=O)N3CCCCC3)O[C@@H](CO)[C@@H]1O2)NC1CCCCC1 | -1.68 | 
21 | CC1(C)OC(=O)C2=C(CC(c3ccccc3)OC2CCc2ccccc2)O1 (configuration not stated) | -10.7 | 
22 | O[C@@H]1C[C@H](c2ccccc2)N(Cc2cccs2)C[C@H]1n1cc(C2CC2)nn1 | 8.05 | 
23 | CC(=O)c1ccccc1NC(=O)COC(=O)C1COc2ccccc2O1 (configuration not stated) | 2.31 | 

Row | Structure (SMILES) | activation [%] | Potency
24 | Cc1ccc(CN(C)C[C@@H]2OCc3cnnn3CCCC(=O)N([C@@H](C)CO)C[C@H]2C)cc1 | 10.6 | 
25 | O=C(NCCOc1ccccc1)N1[C@H]2CC[C@@H]1C=C(c1ccc(F)cc1OCc1ccccc1)C2 | -42.9 | 
26 | C[C@@H]1CCCCO[C@H](CN(C)Cc2ccccc2)[C@@H](C)CN([C@H](C)CO)C(=O)c2cc(NS(=O)(=O)c3ccc(Cl)cc3)ccc2O1 | 0 | 
27 | COc1ccc(OC)c(NC(=O)C2CCCN2S(=O)(=O)c2ccc3c(c2)CC(C)N3C(C)=O)c1 (configuration not stated) | 5.18 | 
28 | CCOc1ccc(S(=O)(=O)NCCC(=O)NNC(=O)c2ccc(F)cc2)cc1 | 16.7 | 
29 | COc1ccc(S(=O)(=O)N2CCC(C(=O)NCCC(=O)Nc3ccccc3OC)CC2)cc1 | -6.92 | 
30 | O=C1c2ccccc2-c2ccccc2NC1O (configuration not stated) | -4.86 | 
31 | N#CCCN(C(=O)Nc1ccc(Cl)c(Cl)c1)C1CCCCC1 | 27.3 | 
32 | O=C(C[C@H]1C[C@@H]2c3cc(NC(=O)C4CCC4)ccc3O[C@@H]2[C@H](CO)O1)NC1CCCCC1 | -20.1 | 
33 | C[C@@H]1CN([C@@H](C)CO)C(=O)CCCn2nncc2CO[C@H]1CN(C)Cc1ccc(C(F)(F)F)cc1 | -6.93 | 
34 | COc1ccc(NC(=O)N(C)C[C@H]2Oc3ncc(C#C[C@@H](C)O)cc3C(=O)N([C@H](C)CO)C[C@H]2C)cc1 | 0 | 
35 | COc1ccc(NC(=O)c2cc(=O)[nH]c3ccccc23)cc1S(=O)(=O)N1CCOCC1 | -4.2 | 
36 | c1ccc2c(c1)nnn2-c1ccncc1 | 0.175 | 
37 | O=C(CCc1ccc(O)cc1)NN=Cc1cc(Br)ccc1O | -56 | 
38 | COc1cc(C(=O)OCCCN2CCOCC2)cc(OC)c1OC | -16.1 | 
39 | O=C(NN=Cc1ccc2c(c1)CCC2)c1ccccc1O | -8.45 | 
40 | C[C@@H]1CN([C@H](C)CO)S(=O)(=O)c2ccc(C#CC3CCCCC3)cc2O[C@H]1CN(C)C(=O)Cc1ccncc1 | -44.2 | 
41 | O=C(Nc1cc(F)ccc1F)c1ccc2c(=O)n3c(nc2c1)CCC3 | 21.5 | 
42 | COc1ccc(-c2ccc(CN3C(CC(C)C)C(=O)N(Cc4cn(CC5CCCCC5)nn4)CCS3(=O)=O)cc2)cc1 (configuration not stated) | -40.1 | 
43 | C=CCn1nc(C(=O)OCC)cc1-c1sc(NC(=O)c2ccccc2)nc1C | 2.38 | 
44 | Cc1ccc(-c2ccc(CN3C(C(C)C)C(=O)N(Cc4cn(CCC5OCCCO5)nn4)CCS3(=O)=O)cc2)cc1 (configuration not stated) | 18.3 | 
45 | Cc1ccn2c(-c3csc(Nc4ccc(C(=O)O)cc4)n3)c(C)nc2c1 | -1.17 | 
46 | Cc1ccccc1C#CC1=CC(=O)CC(C)(C)C1 | -16.2 | 

Row | Structure (SMILES) | activation [%] | Potency
47 | O=S(=O)(c1cccc(C(F)(F)F)c1)N1c2ccccc2-n2cccc2C1c1cccnc1 (configuration not stated) | -33.7 | 
48 | CC1=C(C(=O)Nc2cccc(C(=O)NCC(C)c3ccccc3)c2)SCCO1 (configuration not stated) | 1.28 | 
49 | CCN(CC)C(=O)C1=C(C)N(Cc2ccc(C(C)(C)C)cc2)C(=O)C(CC(=O)NCc2cccc3ccccc23)C1 (configuration not stated) | 4.29 | 
50 | CCOc1cc(/C=N/NC(=O)c2ccncc2)cc(Br)c1O | 4.83 | 
51 | CCc1nnc(NC(=O)c2ccco2)s1 | -11.4 | 
52 | CCCCN(C(C)=O)c1ccc2c(c1)C1CC2CCN1Cc1ccccc1 (configuration not stated) | -16.5 | 
53 | C[C@H]1CN([C@@H](C)CO)C(=O)CCCn2nncc2CO[C@@H]1CN(C)S(=O)(=O)c1cccc(C#N)c1 | 13.4 | 
54 | CCCc1ccc(S(=O)(=O)N2CCN(C(=O)c3cc(C)on3)CC2)cc1 | -5.39 | 
55 | COc1cccc(NC(=O)N(C)C[C@@H]2Oc3ncc(Br)cc3C(=O)N([C@@H](C)CO)C[C@H]2C)c1 | -11.6 | 
56 | Cc1cccc(C(=O)N[C@H](C(=O)NCc2cccs2)C(C)C)c1 | 2.9 | 
57 | O=C(CSc1ncn[nH]1)Nc1nc2c(F)c(F)c(F)cc2s1 | 17.7 | 
58 | CCOC(=O)c1cc(-c2sc(NC(=O)c3ccccc3)nc2C)n(-c2ccc(Br)cc2)n1 | 9.91 | 
59 | CC(C)(C)NC(=O)C(=O)NN=C1CCCCCCC1 | 8.01 | 
60 | OCC1OC(n2cnc3c(N4CCCC4)ncnc32)C(O)C1O (configuration not stated) | 28 | 
61 | CC(OC(=O)c1cccc(S(=O)(=O)N2CCOCC2)c1)C(=O)NCC1CCCCC1 (configuration not stated) | -9.35 | 
62 | CCc1ccccc1NC(=O)CN1CCN(C(=O)c2cc(C3CC3)nn2-c2ccccc2)CC1 | 2.65 | 
63 | CSc1ncnc2c1ncn2CCCNCc1ccco1 | -0.506 | 
64 | COc1cccc(N2C(=O)CC(N3CCc4ccccc4C3)C2=O)c1 (configuration not stated) |  | 10 µM (active)
65 | C#Cc1cc(N2CCN(C(=O)c3ccoc3)CC2)n2nc(-c3cccc(Cl)c3)cc2n1 | -66.7 | 
66 | CCN(CC)C(=O)C1=C(C)N(Cc2ccc(OC)cc2)C(=O)C(CC(=O)NCc2ccco2)C1 (configuration not stated) | 12.9 | 
67 | CC1(C)CC(=O)C=C(c2ccccc2CO)C1=O | -11.1 | 
